The panel holds about 83,000 compounds, 20% with a hit somewhere; the sample as a whole holds those more often.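 Activity criterion: percent growth below 10, measured after cells in 96-well plates were exposed to a single compound concentration for 48 hours.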 Active and inactive are the calls of the source.
Key:
Assay in all cases: NCI-60 one-dose screen, 48 h (100 = growth as untreated, 0 = no growth, -100 = all killed)
Conditions in all cases: 10 µM unless noted
[1] = system: SK-MEL-2 melanoma
[2] = system: EKVX NSCLC
[3] = system: SN12C renal
[4] = system: UO-31 renal
[5] = system: TK-10 renal
[6] = system: CAKI-1 renal
[7] = system: A498 renal
[8] = system: CCRF-CEM leukemia
[9] = system: MOLT-4 leukemia
[10] = system: ACHN renal

Measured: growth

C=C(CBr)[C@@H]1CC[C@]2(C(=O)O)CC[C@]3(C)[C@H](CC[C@@H]4[C@@]5(C)CCC(=O)C(C)(C)[C@@H]5CC[C@]43C)[C@@H]12
inactive: [1] 79.7% | [2] 86.5% | [3] 72.5% | [4] 56.2% | [5] 112% | [6] 82% | [7] 110% | [8] 50.3% | [9] 54.4%

O=C(Cn1cc(CSc2nc3ccccc3o2)nn1)Nc1ccc(F)cc1F
inactive: [1] 114% | [2] 119% | [3] 96.4% | [4] 103% | [5] 117% | [6] 105% | [7] 112% | [8] 113% | [9] 120%

CC(=O)Oc1ccc(N2C(=O)C(Cl)=C(Nc3cccc(C(F)(F)F)c3)C2=O)cc1
inactive: [1] 88% | [2] 103% | [3] 93% | [4] 84.2% | [5] 94.9% | [6] 92% | [7] 92% | [8] 77.4% | [9] 85.9%

O=c1c2cccc3c(N4CCCC4)ccc(c32)c2nc3ccccc3n12
inactive: [1] 113% | [2] 75.9% | [3] 64.8% | [4] 56.2% | [5] 87.6% | [6] 51.3% | [7] 38% | [8] 53.7%

CC1=C2[C@@H](CC1)[C@]1(C)O[C@@](C(C)C)(C[C@H]1OC(=O)[C@H](C)O)[C@H]2OC(=O)/C=C/c1ccccc1
inactive: [1] 80.6% | [2] 66.1% | [3] 45.7% | [5] 90.1% | [6] 60.5% | [8] 85.8% | [9] 62.8%
active: [4] 0.932% | [7] -66.1%

N#Cc1c(-c2ccccc2)cc(-c2ccc(Nc3nc(Nc4ccc(Cl)cc4)nc(Nc4ccc(Cl)cc4)n3)cc2)nc1N
active: [2] 9.99% | [4] -82.4% | [5] -60.1% | [8] 4.06% | [9] 4.72%
inactive: [1] 34% | [3] 50.2% | [6] 20.1% | [7] 81.8%

Cc1ccc(-c2nc(N3CCCNCC3)c3oc(-c4ccc(C)cc4)nc3n2)cc1
active: [5] -1.53% | [8] -72.1% | [9] -66%
inactive: [1] 105% | [2] 116% | [3] 59.1% | [4] 62.6% | [6] 108% | [7] 101%

Cc1ccccc1/C=C/C(=O)c1cccc(OCCCCOc2cccc(C(=O)/C=C/c3ccccc3C)c2)c1
inactive: [1] 103% | [2] 94.6% | [3] 90.7% | [4] 80.7% | [5] 101% | [6] 86% | [7] 86% | [8] 104% | [9] 94.5%

CC(C)c1ccc(Cc2cnc(NC(=O)c3cc(Br)cs3)s2)cc1
inactive: [1] 23.7% | [2] 43.9% | [3] 49.7% | [4] 55% | [5] 46.7% | [10] 41.6% | [6] 31.3% | [7] 18.8% | [8] 20% | [9] 43.2%

N#CSCC1CC(O)(c2ccccc2)CC(c2ccc(F)cc2)O1 (centres undefined)
active: [1] -54.6% | [3] -61.5% | [6] -44.9% | [8] 7.42% | [9] -0.406%
inactive: [2] 34.2% | [4] 33.3% | [5] 59.7% | [7] 33.3%

CC(C)c1ccc(C(=O)Nc2sc3c(c2C(N)=O)CCC(=O)C3)cc1
active: [1] -21.5% | [3] 2.75% | [4] -97.1% | [5] -10.6% | [6] -43.9% | [8] 2.5% | [9] -8.16%
inactive: [2] 16.1% | [7] 62.5%

O=C(CSc1nc2sc3c(c2c(=O)n1-c1ccccc1)CCCCC3)N/N=C/c1cccc([N+](=O)[O-])c1
inactive: [1] 90.2% | [2] 70.3% | [3] 66.8% | [4] 75.7% | [5] 96.2% | [6] 60% | [7] 83.7% | [8] 76.6% | [9] 70.5%

COC(=O)/C=C1/SC(=Nc2ccc(C(F)(F)F)cc2)N(CCc2c[nH]c3ccc(O)cc23)C1=O
active: [1] -33.5% | [3] -69% | [4] -18.5% | [7] -1.57% | [8] -9.32% | [9] -36.2%
inactive: [2] 41.1% | [5] 11.7% | [6] 31.4%

COc1ccc(NC(=O)c2sc3nc(C)c(C(=O)/C=C/c4ccccc4)cc3c2N)cc1
inactive: [1] 88.7% | [2] 87.1% | [3] 17.6% | [4] 17.7% | [5] 80.5% | [10] 50.3% | [6] 29% | [7] 21% | [9] 27.6%
active: [8] 3.56%

COc1ccc(Nc2ncc(Br)c(NCCCNC(=O)C3CCCC3)n2)cc1
inactive: [1] 63.6% | [2] 47.3% | [3] 22% | [5] 23.3% | [7] 54.6% | [8] 27.1% | [9] 19.5%
active: [4] -30.8% | [6] 9.48%

COCCOc1cc2ncnc(N3CCN(c4cc(S(C)(=O)=O)c(C)cc4Cl)CC3)c2cc1OCCOC
inactive: [1] 95.3% | [2] 90.4% | [3] 87.2% | [4] 61.8% | [5] 104% | [6] 101% | [7] 88.2% | [8] 89.5% | [9] 79.4%

CN1C(=O)/C(=C\c2nc([P+](c3ccccc3)(c3ccccc3)c3ccccc3)c(N3CCOCC3)o2)SC1=S
inactive: [1] 71.5% | [2] 92.3% | [3] 68.4% | [4] 80.4% | [5] 106% | [6] 91.5% | [7] 85.6% | [8] 19.9% | [9] 81.5%

CN(C)c1ccc(C(=O)OCCCCCCl)cc1
inactive: [1] 94.7% | [2] 96.9% | [3] 96% | [4] 77.8% | [5] 96.5% | [6] 89.1% | [7] 83.9% | [8] 122% | [9] 86.1%

CCOC(=O)c1c2c(n3cccc(F)c13)C(=O)c1ncccc1C2=O
active: [4] -28.5%
inactive: [1] 72.4% | [2] 27.7% | [3] 25.6% | [5] 36.8% | [6] 14.4% | [7] 24% | [8] 67.3% | [9] 69.3%

Oc1c(Br)cc(Br)c2ccc(Cn3cc(-c4ccccc4C(F)(F)F)nn3)nc12
inactive: [1] 101% | [2] 95.5% | [3] 96.9% | [4] 78.7% | [5] 134% | [6] 55% | [7] 106% | [8] 28.7%
active: [9] 6.89%

COc1ccc2c(c1)CC[C@H](O)/C2=C/c1cc(OC)c(OC)c(OC)c1
active: [7] -9.18% | [8] 5.74%
inactive: [2] 38% | [3] 37.6% | [4] 34.3% | [5] 66.6% | [10] 26.4% | [6] 30.5% | [9] 13.5%

O=C1/C(=C\c2ccc3nccnc3c2)SC(=S)N1CCc1ccc(O)cc1
inactive: [2] 100% | [3] 86.9% | [4] 49.7% | [5] 67.8% | [6] 78.9% | [7] 83.1% | [8] 79% | [9] 106%

O=C(Nc1cccc(-c2ccc(Cl)c(C(F)(F)F)c2)c1)C1CCN(Cc2cccc3cccnc23)CC1
inactive: [2] 34.6% | [5] 80.6% | [7] 58.7%
active: [3] 4.06% | [4] 2.47% | [10] -90.6% | [6] -52.5% | [8] 4.08%

Cc1cc(N2CCN(CCNc3ccnc4cc(Cl)ccc34)CC2)nc(N2CCOCC2)n1
inactive: [2] 65.4% | [3] 73% | [4] 43.7% | [5] 84.9% | [10] 77.3% | [6] 57.9% | [7] 45.2% | [8] 75.5% | [9] 47.6%

COc1ccc(C(C)=O)cc1S(=O)(=O)Nc1c(N)nc(SC)[nH]c1=O
inactive: [2] 101% | [3] 103% | [4] 94.5% | [5] 109% | [10] 106% | [6] 93.2% | [7] 106% | [8] 107% | [9] 99.6%

C#CCNC(=O)[C@H](CC)[C@H]1CC[C@H](C)[C@H]([C@@H](C)[C@H](O)[C@H](C)C(=O)[C@H](CC)C2O[C@]3(C=CC(=O)[C@]4(CC[C@@](C)([C@H]5CC[C@](O)(CC)[C@H](C)O5)O4)O3)[C@H](C)C[C@@H]2C)O1 (some centres undefined)
inactive: [2] 51.3% | [3] 48.7% | [4] 47.9% | [5] 87.1% | [10] 45% | [6] 17.4% | [7] 38.5% | [8] 27.3% | [9] 32.4%

CCOC(=O)C1=C(c2ccccc2)N=C2SC=C(c3ccc(Cl)cc3)N2C1c1ccc(Cl)cc1 (centres undefined)
inactive: [2] 69.9% | [3] 85.5% | [4] 74.7% | [5] 108% | [6] 60.7% | [8] 79.3% | [9] 31.5%
active: [7] 7.54%

N=C(N)c1ccc(-c2ccc(-c3ccc(Cl)c(Cl)c3)s2)nc1
active: [6] -60.1% | [8] -1.55% | [9] -26.3%
inactive: [2] 62.8% | [3] 36.6% | [4] 32.7% | [5] 112% | [7] 90.7%
